Read-outs that look alike come from different tables or passages of the source.

Common to all, as to parameters: species or system human, MV4-11 + K-562 + COLO205 + SK-N-BE2 + OVCAR-8
The subject of experiment [1] is CDC42BPA. Conditions: read-out: apparent Kd; compound concentrations:100 nM and 1000 nM (sheet 'Samples'); n = 1.
Experiment [2] concerns CDC42BPB. Conditions: read-out: apparent Kd; compound concentrations:100 nM and 1000 nM (sheet 'Samples'); n = 1.
For experiment [3], the system named is CHEK1. Conditions: read-out: apparent Kd; compound concentrations:100 nM and 1000 nM (sheet 'Samples'); n = 1.
Experiment [4] concerns GSK3A. The following applies: read-out: apparent Kd; compound concentrations:100 nM and 1000 nM (sheet 'Samples'); n = 1.
The test system of experiment [5] is LATS1. Conditions: read-out: apparent Kd; compound concentrations:100 nM and 1000 nM (sheet 'Samples'); n = 1.
In experiment [6] the test system is MELK. Conditions: read-out: apparent Kd; compound concentrations:100 nM and 1000 nM (sheet 'Samples'); n = 1.
Experiment [7] has as its system PIM1. Conditions: read-out: apparent Kd; compound concentrations:100 nM and 1000 nM (sheet 'Samples'); n = 1.
Experiment [8] has as its system PKN1. Conditions: read-out: apparent Kd; compound concentrations:100 nM and 1000 nM (sheet 'Samples'); n = 1.
Experiment [9] deals with PKN2. Conditions: read-out: apparent Kd; compound concentrations:100 nM and 1000 nM (sheet 'Samples'); n = 1.
Experiment [10] deals with PRKCA. The following applies: read-out: apparent Kd; compound concentrations:100 nM and 1000 nM (sheet 'Samples'); n = 1.
The subject of experiment [11] is PRKCB. The following applies: read-out: apparent Kd; compound concentrations:100 nM and 1000 nM (sheet 'Samples'); n = 1.
The test system of experiment [12] is PRKCD. The following applies: read-out: apparent Kd; compound concentrations:100 nM and 1000 nM (sheet 'Samples'); n = 1.
In experiment [13] the test system is PRKCI. Conditions: read-out: apparent Kd; compound concentrations:100 nM and 1000 nM (sheet 'Samples'); n = 1.
Experiment [14] concerns PRKCZ. Conditions: read-out: apparent Kd; compound concentrations:100 nM and 1000 nM (sheet 'Samples'); n = 1.
Experiment [15] concerns PRKG1. The following applies: read-out: apparent Kd; compound concentrations:100 nM and 1000 nM (sheet 'Samples'); n = 1.
Experiment [16] deals with PRKX. Conditions: read-out: apparent Kd; compound concentrations:100 nM and 1000 nM (sheet 'Samples'); n = 1.
The subject of experiment [17] is ROCK2. Conditions: read-out: apparent Kd; compound concentrations:100 nM and 1000 nM (sheet 'Samples'); n = 1.
Experiment [18] deals with RPS6KA5. Conditions: read-out: apparent Kd; compound concentrations:100 nM and 1000 nM (sheet 'Samples'); n = 1.
The subject of experiment [19] is RPS6KB1. The following applies: read-out: apparent Kd; compound concentrations:100 nM and 1000 nM (sheet 'Samples'); n = 1.
In experiment [20] the test system is CDC42BPG. The following applies: read-out: apparent Kd, compound concentrations: 100 nM and 1000 nM (sheet 'Samples'), n = 1.
In experiment [21] the test system is CDC42. Conditions: read-out: apparent Kd; compound concentrations: 100 nM and 1000 nM (sheet 'Samples'), CATDS: 0.328417840290395; n = 1.
Experiment [22] relates to CDK6. Conditions: read-out: apparent Kd; compound concentrations: 100 nM and 1000 nM (sheet 'Samples'), CATDS: 0.35899533679328099; n = 1.
Experiment [23] deals with MAP2K1. Conditions: read-out: apparent Kd; compound concentrations: 100 nM and 1000 nM (sheet 'Samples'), CATDS: 0.31550250727948498; n = 1.
Experiment [24] relates to CAMK4. Conditions: read-out: apparent Kd, n = 1.
In experiment [25] the test system is CDK2. The following applies: read-out: apparent Kd; compound concentrations:100 nM and 1000 nM (sheet 'Samples'); n = 1.
Experiment [26] concerns CDK4. Conditions: read-out: apparent Kd; compound concentrations:100 nM and 1000 nM (sheet 'Samples'); n = 1.
Experiment [27] relates to ILK. The following applies: read-out: apparent Kd; compound concentrations:100 nM and 1000 nM (sheet 'Samples'); n = 1.
The test system of experiment [28] is OPA1. The following applies: read-out: apparent Kd; compound concentrations:100 nM and 1000 nM (sheet 'Samples'); n = 1.
Experiment [29] relates to SMC4. The following applies: read-out: apparent Kd; compound concentrations:100 nM and 1000 nM (sheet 'Samples'); n = 1.
For experiment [30], the system named is VDAC3. The following applies: read-out: apparent Kd; compound concentrations:100 nM and 1000 nM (sheet 'Samples'); n = 1.
Experiment [31] deals with CAMK2B. The following applies: read-out: apparent Kd; compound concentrations:100 nM and 1000 nM (sheet 'Samples'); n = 1.
The test system of experiment [32] is MAPK14. The following applies: read-out: apparent Kd; compound concentrations:100 nM and 1000 nM (sheet 'Samples'); n = 1.
For experiment [33], the system named is MAPKAPK2. Conditions: read-out: apparent Kd; compound concentrations:100 nM and 1000 nM (sheet 'Samples'); n = 1.

With `CCn1c(-c2nonc2N)nc2cncc(CNC3CCNCC3)c21` [SB-747651A], the potency estimated from few doses in [1] is 1740 nM; in [2], 1900 nM; in experiment [3] it was 2160 nM; in experiment [4], 1100 nM; in experiment [5] it was 782 nM; in experiment [6], 655 nM. Also, the potency estimated from few doses was 1120 nM in [7]; 40 nM in [8]; 94.5 nM in experiment [9]; 197 nM in experiment [10]; 153 nM in [11]; 632 nM in [12]. In addition, the potency estimated from few doses was 1480 nM in experiment [13]; 2000 nM in experiment [14]; 702 nM in [15]; 1590 nM in experiment [16]; 36.2 nM in [17]; 96.1 nM in experiment [18]. For the same compound, the potency estimated from few doses in [19] is 22.2 nM.

As for `Cc1ccc(NC(=O)c2ccc(Cl)c(Cl)c2)cc1-c1ccc(C(=O)Nc2ccncc2)cc1` [GSK1398460A], the potency estimated from few doses in experiment [20] (CATDS: 1) was 1100 nM.

Turning to `CCn1c(-c2ccccn2)nc2cnccc21` [SB-736398], the results for the potency estimated from few doses in experiment [21], in experiment [22] and in experiment [23] were 1930 nM, 1630 nM and 2100 nM, respectively.

Take `C/C(=C1/SC(NCc2cccs2)=NC1=O)c1ccc2ncccc2c1` [RO4607009-000]: the potency estimated from few doses in [24] (compound concentrations: 100 nM and 1000 nM (sheet 'Samples'), CATDS: 0.39593568375035498) was 2260 nM; in experiment [20] (CATDS: 0.67827085462466996) it was 701 nM.

In the case of `O=C(Nc1n[nH]c2nc(-c3nccs3)c(Br)cc12)C1CC1` [SB-742251], the potency estimated from few doses in experiment [24] (compound concentrations:100 nM and 1000 nM (sheet 'Samples')) was 1800 nM; in [25] it was 1640 nM; in experiment [26], 1480 nM; in [4], 873 nM; in experiment [27], 2010 nM; in experiment [28], 1520 nM. In addition, the potency estimated from few doses is 1950 nM in [29] and 2000 nM in experiment [30].

Regarding `FC(F)(F)c1ccccc1-c1cc(-c2c[nH]nc2-c2ccccn2)ccn1` [GW679396X], the potency estimated from few doses in [31] was 628 nM; in [32] it was 845 nM; in experiment [33], 941 nM.

The values are drawn from paper PMC11062922 (Nature Chemical Biology, 2023).
